# Source: PubChem BioAssay (Tox21)
# Records with an inconclusive call do not appear. Calls of active or inactive are those of the source. Calls come from the whole dose curve; as a rule, active = well fitted cell-killing curve with a large enough effect in the repeat runs; inconclusive = weak or mixed curves, or effect the other way; inactive = flat fitted curve, though single readings scatter.
# Assay: qHTS assay to identify small molecule agonists of the constitutive androstane receptor (CAR) signaling pathway - cell viability counter screen (AID 1224836); note: nearly all actives have a fitted effect of over 45% in size
# Conditions: HepG2-CYP2B6-hCAR viability, CellTiter-Fluor, 23 h, PK11195 added to every well; series mostly up to 92.4 µM; viability change, negative = cytotoxic: at the top concentration
# From the text: U.S. Tox21 Program National Center for Advancing Translational Sciences [NCATS] NIH Chemical Genomics Center [NCGC] U.S. Environmental Protection Agency [EPA] National Institutes of Environmental Health Sciences [NIEHS] National Toxicology Program [NTP] U.S. Food and Drug Administration [FDA] Tox21 Assay Overview: The constitutive androstane receptor (CAR) is a nuclear receptor which regulates multiple drug metabolizing enzymes (DMEs) and transporters. Activating CAR will generally increase the transcription and subsequent translation of CYP2B6 and CYP3A4. These two DMEs represent about 50% of the drug metabolizing potential in the body. […] Recently, there have also been studies performed indicating CARs role in energy metabolism and cancer therapy. Therefore, inducing CARs activity could have a potential effect on diabetes and cancer. Identifying environmental toxins and compounds which modulate CAR, through the use of the Tox21 10K compound collection, will be an important step in determining the toxicity and potential therapeutic effects these factors will have on the human body. To differentiate true CAR agonists from cytotoxic substances, the assay is multiplexed with a cell viability assay.
# Tox21 Assay Protocol Summary: A double-stable (hCAR and CYP2B6-2.2kb) transfected cell line, derived from human hepatoma (HepG2) cells, was utilized for the duration of the quantitative high-throughput screens. The HepG2-CYP2B6-hCAR cells were dispensed at 2500 cells/4 uL/well in 1536-well white solid bottom plates using a Multidrop Combi. After the assay plates were incubated at 37 C/5% CO2 for 4 hrs, 23 nL of compounds at 15 concentrations (from 5-48 columns) or positive control (from 1 to 4 columns) were transferred to the assay plates using a Pintool station. One uL of PK11195 (final concentration = 0.75 uM) was added, using a Flying Reagent Dispenser, inside each well. After a 23 hr incubation period at 37 C/5% CO2, 1 uL of CellTiter-Fluor reagent was added into each well of the assay plates using a Flying Reagent Dispenser. The fluorescence intensity in the plates was then measured using a ViewLux plate reader.
# % is set by controls: 0 for no effect and ±100 for the full control effect.
row,Structure (SMILES),"viability change, negative = cytotoxic"
1,CC(C(=O)O)c1ccc2c(c1)CC(=O)c1ccccc1S2 (stereo not given),-0.422% [at 42.5 µM] (inactive)
2,O=C(OCC1(COC(=O)c2cccnc2)CCCC(COC(=O)c2cccnc2)(COC(=O)c2cccnc2)C1O)c1cccnc1,1.1% [at 42.5 µM] (inactive)
3,CC(=O)NCCCCCC(=O)O,-0.218% [at 42.5 µM] (inactive)
4,CCCCCCCCCCl,-0.401% (inactive)
5,CC(=O)c1sc(C)nc1C,3.4% (inactive)
6,Cc1cc(C(C)(C)C)c(O)c(C)c1CC1=NCCN1,-1.14% [at 42.5 µM] (inactive)
7,C=C(C)C(=O)OCCOP(=O)(O)OCCOC(=O)C(=C)C,-5.58% (inactive)
8,CC(=O)/C=C/C1C(C)=CCC(C)C1(C)C (stereo not given),1.25% (inactive)
9,COCCOCCOCCOCCOCCO,-3.53% (inactive)
10,CCC(C=O)CC,0.833% (inactive)
11,c1ccc2c(c1)ccc1c3ccccc3ccc21,-8.33% [at 42.5 µM] (inactive)
12,O=C(CS(=O)Cc1ccco1)NC/C=C\COc1cc(CN2CCCCC2)ccn1 (stereo not given),-1.89% [at 42.5 µM] (inactive)
13,OC[C@H](Cc1cccc(O)c1)[C@H](CO)Cc1cccc(O)c1,1.96% (inactive)
14,CNC(=O)[C@H]1O[C@@H](n2cnc3c(NCc4cc(Cl)ccc4OCc4cc(C)no4)ncnc32)[C@H](O)[C@@H]1N,2.87% (inactive)
15,O=C1O[C@@H]2[C@@H](O)[C@H](O)O[C@@H]2[C@H]1O,0.614% (inactive)
16,NCCN1CCOCC1,3.65% (inactive)
17,O=C1c2cccc3c2[C@H](CCC3)CN1[C@@H]1CN2CCC1CC2,-26.4% [at 42.5 µM] (inactive)
18,N[C@@H](CCC(=O)N[C@@H](CS)C(=O)NCC(=O)O)C(=O)O,2.39% [at 19 µM] (inactive)
19,C=CC(OCC)OCC,0.574% (inactive)
20,CC(=O)Nc1cccc(C)c1,1.9% (inactive)

row,Structure (SMILES),"viability change, negative = cytotoxic"
1,O=C(CCN1CCN(CCO)CC1)N1c2ccccc2Sc2ccc(C(F)(F)F)cc21,-7.69% [at 42.5 µM] (inactive)
2,CC/C=C\CC1=C(C)CCC1=O,-4.47% (inactive)
3,Nc1ccc(S(=O)(=O)Nc2ccc(Cl)nn2)cc1,1.45% [at 42.5 µM] (inactive)
4,COC(=O)CCCCCCCC(=O)OC,6.34% (inactive)
5,CC(=O)NCc1c(I)c(NC(C)=O)c(I)c(C(=O)O)c1I,-2.42% [at 42.5 µM] (inactive)
6,CC(C)NCC(O)COc1ccc(COCCOC(C)C)cc1 (stereo not given),4.5% [at 42.5 µM] (inactive)
7,COc1cc2c(cc1OC)[C@@H]1CC(=O)[C@@H](CC(C)C)CN1CC2,1.68% [at 42.5 µM] (inactive)
8,C=C(C)C(=O)OCCN(CC)CC,5.69% (inactive)
9,CCCCOC(=O)c1ccccc1,1.47% (inactive)
10,COCCOC(=O)C1=C(C)NC(C)=C(C(=O)OC(C)C)C1c1cccc([N+](=O)[O-])c1 (stereo not given),-18.6% [at 42.5 µM] (inactive)
11,CCC(C)(CCC(C)C)C(=O)O (stereo not given),13.1% (inactive)
12,BrCCCCCBr,3.24% (inactive)
13,COc1ccc(S(=O)(=O)N2c3ccc(Cl)cc3[C@@](O)(c3ccccc3Cl)[C@H]2C(=O)N2CCC[C@@H]2C(N)=O)cc1OC,6.93% [at 42.5 µM] (inactive)
14,CC(C)C[C@H](NC(=O)CNC(=O)[C@H](Cc1ccc(O)cc1)NC(=O)[C@H](CO)NC(=O)[C@H](Cc1c[nH]c2ccccc12)NC(=O)[C@H](Cc1cnc[nH]1)NC(=O)[C@@H]1CCC(=O)N1)C(=O)N[C@@H](CCCN=C(N)N)C(=O)N1CCC[C@H]1C(=O)NCC(N)=O (stereo in doubt),-8.65% [at 42.5 µM] (inactive)
15,CN=C(NC#N)Nc1ccc(C2=NNC(=O)CC2C)cc1 (stereo not given),3.2% [at 42.5 µM] (inactive)
16,Nc1cccc(O)c1,-0.75% (inactive)
17,O=C(O)c1ccc(Cl)cc1Cl,5.59% (inactive)
18,CC(C)NCC(O)COc1cccc2[nH]ccc12 (stereo not given),-4.12% [at 42.5 µM] (inactive)
19,O=S(=O)(O)CCN1CCN(CCO)CC1,7.99% (inactive)
20,CCOc1cc(NC(C)=O)ccc1C(=O)OC,7.06% [at 42.5 µM] (inactive)
